This is part of a sample that, as a whole, favours compounds with a hit. Of some 83,000 tested, about 20% had one in any assay.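 In brief: 96-well plates, 48 h treatment, single concentration, percent growth endpoint.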 Activity calls are given as the source filed them. Rule for the calls: active = growth percent below 10; inactive = the rest.
Key:
Assay in all cases: NCI-60 one-dose screen, 48 h (100 = growth as untreated, 0 = no growth, -100 = all killed)
Conditions in all cases: 10 µM unless noted
[1] = system: HCT-15 colon
[2] = system: HT29 colon
[3] = system: SNB-75 CNS
[4] = system: SNB-19 CNS
[5] = system: U251 CNS
[6] = system: PC-3 prostate
[7] = system: SK-MEL-5 melanoma
[8] = system: LOX IMVI melanoma
[9] = system: SK-MEL-28 melanoma
[10] = system: SK-MEL-2 melanoma
[11] = system: EKVX NSCLC
[12] = system: SN12C renal
[13] = system: UO-31 renal
[14] = system: TK-10 renal
[15] = system: ACHN renal
[16] = system: CAKI-1 renal
[17] = system: A498 renal
[18] = system: CCRF-CEM leukemia
[19] = system: MOLT-4 leukemia

Measured: growth

O=C(O[C@@H]1Cc2c(O)cc(O)cc2O[C@@H]1c1cc(O)c(O)c(O)c1)c1cc(O)c2c(c1)OCO2
inactive: [1] 104% | [2] 95.3% | [3] 93.8% | [4] 104% | [5] 83.4% | [6] 83.6% | [7] 98.5% | [8] 95.6% | [9] 101% | [10] 102% | [11] 102% | [12] 98.6% | [13] 92.2% | [14] 88.4% | [15] 112% | [16] 94.4% | [17] 117% | [18] 93% | [19] 81.5%

CCNCCCn1c2c(c3ccc([N+](=O)[O-])cc3c1=O)C(=O)c1cc(OC)cnc1-2
active: [1] -12% | [2] -11% | [3] -23.8% | [5] -73.3% | [6] 1.89% | [7] -97.3% | [8] -91% | [9] -31.5% | [10] -27.8% | [11] 8.7% | [12] 1.09% | [13] -85.1% | [14] -27.6% | [15] -61.1% | [16] -58.5% | [17] -89.2% | [18] 3.93% | [19] -4.26%
inactive: [4] 10.6%

COc1ccc(/C=C/C(=O)NCC(C)O)cc1 (stereo not drawn)
inactive: [1] 102% | [2] 95.1% | [3] 84.7% | [4] 109% | [5] 95.8% | [6] 94.5% | [7] 101% | [8] 97.2% | [9] 102% | [10] 93.3% | [11] 99.4% | [12] 105% | [13] 81.9% | [14] 89.1% | [15] 102% | [16] 95.8% | [17] 92.7% | [18] 106% | [19] 109%

COc1cnc2c(c1)C(=O)c1c-2n(CCCNC2=NCCS2)c(=O)c2cc([N+](=O)[O-])ccc12
active: [1] -60.8% | [2] -42.4% | [5] -83.9% | [6] -48.1% | [7] -41% | [8] -91.3% | [9] -35.9% | [13] -71% | [14] -89.2% | [15] -77.8% | [17] -36% | [18] -10.9% | [19] -11.3%
inactive: [3] 23.7% | [4] 27.2% | [10] 73.1% | [11] 11.3% | [12] 13.5% | [16] 13.3%

CCCCCCCN(CCCCCCC)C(=N)c1ccnc2ccccc12
inactive: [14] 14.9%
active: [1] -72.1% | [2] -50.2% | [3] -68.3% | [4] -51.1% | [5] -87.5% | [6] -22.4% | [7] -98.3% | [8] -94.4% | [9] -74.1% | [10] -46.5% | [11] -15.6% | [12] -42% | [13] -62.5% | [15] -81.9% | [16] 3.85% | [17] -17.2% | [19] -16.5%

O=C(NO)c1ccc(Cn2c(=O)n(CCc3ccc(O)cc3)c(=O)c3ccccc32)cc1
active: [5] 8.31% | [18] 9.36%
inactive: [1] 96.5% | [2] 92.2% | [3] 47.8% | [4] 44.1% | [6] 38.7% | [7] 42.1% | [8] 22.4% | [9] 17.5% | [10] 74.5% | [11] 76.7% | [12] 79% | [13] 88.6% | [14] 84.7% | [15] 91.1% | [16] 95.2% | [17] 45.7% | [19] 15.9%

Nc1ccc(Cl)cn1
inactive: [1] 98.6% | [2] 96.9% | [3] 80.2% | [4] 107% | [5] 94.3% | [6] 90% | [7] 103% | [8] 92.7% | [9] 110% | [10] 107% | [11] 97.4% | [12] 107% | [13] 86.7% | [14] 106% | [15] 109% | [16] 90.5% | [17] 96.4% | [18] 107% | [19] 102%

COC(=O)[C@]12CC[C@@H](C)[C@H](C)[C@@H]1C1=CC[C@@H]3[C@@]4(C)C[C@@H](O)[C@H](O)[C@@](C)(CO)C4=CC[C@@]3(C)[C@]1(C)CC2
active: [1] -60.8% | [2] -36.6% | [3] -58.7% | [4] -80.4% | [5] -85.4% | [6] -85.1% | [7] -98.6% | [8] -100% | [9] -81% | [10] -36.9% | [11] -71.8% | [12] -71.5% | [13] -48.9% | [14] -17.7% | [15] -83.7% | [16] -10.2% | [17] -94.7% | [18] -33.6% | [19] -47.4%

CC1(c2ccccc2)OC1C(=O)O (stereo not drawn)
inactive: [1] 106% | [2] 102% | [3] 91.6% | [4] 109% | [5] 117% | [6] 106% | [7] 103% | [8] 97.4% | [9] 98.7% | [10] 107% | [11] 107% | [12] 106% | [13] 84.5% | [14] 102% | [15] 102% | [16] 94% | [17] 109% | [18] 101% | [19] 101%

Fc1ccc(Nc2nnc(-c3ccc(Cl)cc3)o2)cc1
inactive: [1] 98.4% | [2] 94.7% | [3] 102% | [4] 101% | [5] 92.1% | [6] 86.7% | [7] 99.8% | [8] 108% | [9] 106% | [10] 106% | [11] 92.1% | [12] 103% | [13] 85.4% | [14] 137% | [15] 107% | [16] 92.8% | [17] 92.8% | [18] 58.4% | [19] 88.4%

O=Cc1nc2ccccc2[nH]1
inactive: [1] 108% | [2] 91% | [3] 80% | [4] 101% | [5] 92.2% | [6] 78.7% | [7] 102% | [8] 91.2% | [9] 116% | [10] 101% | [11] 94.5% | [12] 101% | [13] 75.9% | [14] 97% | [15] 106% | [16] 93.2% | [17] 105% | [18] 99.8% | [19] 95.4%

O=C1CNCCN1
inactive: [1] 100% | [2] 100% | [3] 92.6% | [4] 104% | [5] 104% | [6] 96.5% | [7] 101% | [8] 98.5% | [9] 105% | [10] 106% | [11] 101% | [12] 97.8% | [13] 91.7% | [14] 100% | [15] 106% | [16] 93.1% | [17] 98% | [18] 99.7% | [19] 94%

Cc1ccc(-c2nn(Cc3cn(-c4cc(C)nc5ccccc45)nn3)c3ncnc(N)c23)cc1
active: [17] -2.48%
inactive: [1] 57% | [2] 49.8% | [3] 15.5% | [4] 53.2% | [5] 71.8% | [6] 49% | [7] 40.7% | [8] 52.4% | [9] 68.7% | [10] 76.2% | [11] 57.3% | [12] 31.1% | [13] 17.6% | [14] 31.8% | [15] 31.9% | [16] 20.8% | [18] 63.1% | [19] 49.9%

Cn1cc(-c2csc(-c3cn(CCN)c4ccc(Br)cc34)n2)c2cccnc21
inactive: [1] 36.5% | [2] 47.2% | [3] 73.4% | [4] 74.1% | [5] 63.1% | [6] 66.3% | [7] 86.8% | [8] 53.5% | [9] 100% | [10] 110% | [11] 74.9% | [12] 68.9% | [13] 61.4% | [14] 116% | [15] 50.8% | [17] 83.9% | [18] 39.8% | [19] 13.5%

COc1cc(/C=C2\C(=O)N(CC(O)COc3cc(O)c4c(=O)cc(-c5ccccc5)oc4c3)c3ccccc32)cc(OC)c1O (stereo not drawn)
inactive: [1] 59.1% | [2] 88.2% | [3] 81.1% | [4] 92.2% | [5] 91.6% | [6] 61.1% | [7] 50% | [8] 80.2% | [9] 92% | [10] 82.2% | [11] 78.8% | [12] 84% | [13] 50.6% | [14] 137% | [15] 80.4% | [17] 105% | [18] 59.1% | [19] 63.8%

COc1cc(/C=N/Nc2ncnc3c2c(C)nn3-c2ccc(F)cc2)ccc1O
inactive: [1] 81.1% | [2] 92.3% | [3] 82.5% | [4] 93.3% | [5] 94.4% | [6] 73% | [7] 56.6% | [8] 81% | [9] 107% | [10] 89.9% | [11] 87.6% | [12] 85.1% | [13] 64.4% | [14] 88.7% | [15] 92.7% | [17] 103% | [18] 62% | [19] 61.7%

CC/C=C\C[C@H]1CC=C2C(=O)C=C[C@@H]2CC=CCCCC(=O)O[C@@H](CCCCC)CC=C2C(=O)C=C[C@@H]2CC=CCCCC(=O)O[C@@H](CCCCC)CC=C2C(=O)C=C[C@@H]2CC=CCCCC(=O)O[C@@H](CCCCC)CC=C2C(=O)C=C[C@@H]2CC=CCCCC(=O)O1
active: [2] 2.5% [7.9 µM] | [5] -45.8% [7.9 µM] | [8] -75.8% [7.9 µM] | [10] -5.92% [7.9 µM] | [12] -10.5% [7.9 µM] | [13] 9.76% [7.9 µM] | [18] 9.35% [7.9 µM] | [19] 4.01% [7.9 µM]
inactive: [1] 47.1% [7.9 µM] | [3] 65.2% [7.9 µM] | [4] 25.7% [7.9 µM] | [6] 13.5% [7.9 µM] | [7] 17.9% [7.9 µM] | [9] 11.9% [7.9 µM] | [11] 63.7% [7.9 µM] | [14] 57.5% [7.9 µM] | [15] 19.6% [7.9 µM] | [17] 73.1% [7.9 µM]

— PubChem BioAssay (NCI)
